Assay outcomes: PubChem, Paczesny and Yang Labs, IUPUI and University of Michigan
ST2 IL33 inh = inhibitors of human ST2 (IL1RL1) binding to IL-33, primary screen, biochemical, AlphaLISA | AID 1259354, 2018 | AlphaLISA ST2-Fc/biotin-IL-33 interaction, 1 h | Interleukin-1 receptor-like 1 (Homo sapiens), Q01638 | inhibition, % for hits at 17 µM | actives 2.3% (n = 78,000); in the data active = inhibition above about 30%
Target sequence (Q01638 whole entry, looked up): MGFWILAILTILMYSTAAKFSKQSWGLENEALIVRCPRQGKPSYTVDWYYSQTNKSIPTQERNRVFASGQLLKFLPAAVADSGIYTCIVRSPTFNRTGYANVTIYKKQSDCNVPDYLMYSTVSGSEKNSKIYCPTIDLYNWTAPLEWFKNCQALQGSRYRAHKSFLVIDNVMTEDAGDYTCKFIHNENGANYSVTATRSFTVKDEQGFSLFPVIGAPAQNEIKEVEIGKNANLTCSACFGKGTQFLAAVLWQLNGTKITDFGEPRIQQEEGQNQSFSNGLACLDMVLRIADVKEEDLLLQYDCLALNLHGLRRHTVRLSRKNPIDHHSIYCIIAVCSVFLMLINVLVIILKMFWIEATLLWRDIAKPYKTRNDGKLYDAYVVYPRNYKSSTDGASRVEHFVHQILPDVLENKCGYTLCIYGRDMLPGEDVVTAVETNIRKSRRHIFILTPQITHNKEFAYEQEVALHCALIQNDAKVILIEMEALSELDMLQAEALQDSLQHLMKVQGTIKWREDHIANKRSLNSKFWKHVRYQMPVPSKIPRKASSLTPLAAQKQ
Hits are given with their value; n = inactive. Only a selection was taken, and hits are over-represented in it overall.

SMILES	ST2 IL33 inh
COCCCNC(=O)C1c2cc(OC)c(OC)cc2C(=O)N(C)C1c1ccc(OC)cc1 (configuration not stated)	n
c1cc(Nc2cccc3nccnc23)c2nccnc2c1	40.0%
CCOc1ccc(N2CC(NC(=O)Cc3cccs3)CC2=O)cc1 (configuration not stated)	n
Cc1c(N=Cc2cc([N+](=O)[O-])ccc2N2CCCCCC2)c(=O)n(-c2ccccc2)n1C	42%
COc1cccc(F)c1-c1ccc(SCC(N)=O)cc1	n
COCCC(=O)NC1CCCN(CCc2ccccc2)C1 (configuration not stated)	n
Cc1ccc2oc(-c3ccc(NC(=O)c4cccnc4)cc3O)nc2c1	n
CCOCCCNC(=O)C1C2C=CC3(CN(Cc4ccccc4Cl)C(=O)C13)O2 (configuration not stated)	n
COc1cc(C2NC(=O)CCC2[N+](=O)[O-])cc(Cl)c1O (configuration not stated)	n
Cc1cc(/C=C2\C(=O)NC(=O)N(C)C2=O)c(C)n1-c1ccc(F)c(Cl)c1	46%
CN1CCN(C(=O)CN2CCN(Cc3ccc(Cl)cc3)C2=O)CC1	n
N#CC1=C(N)OC2=C(C(=O)CCC2)C1c1cccc([N+](=O)[O-])c1 (configuration not stated)	n
COc1ccc(/C=C2/OC(=O)c3c2cc(C)[nH]c3=O)cc1OC	n
Cc1csc2ncc(C(=O)Nc3ccc(S(N)(=O)=O)cc3)c(=O)n12	n
Cc1c(N=Cc2cc([N+](=O)[O-])ccc2N(C)C2CCCCC2)c(=O)n(-c2ccccc2)n1C	47%
O=C(CNS(=O)(=O)c1ccc(Br)s1)N1CC=C(c2ccccc2)CC1	n
O=C(CN1C(=O)C2C3c4ccccc4C(c4ccccc43)C2C1=O)Nc1ccc(O)cc1 (configuration not stated)	n
Cc1noc(C)c1CN1CC[C@@H](c2ccc3c(c2)OCO3)[C@H](O)C1	n
COC(=O)c1cc2n(n1)CCCN(C(=O)CCN1CCCCO1)C2	n
CCNc1ncnc2sc3c(c12)CCCC3	n
Cc1ccnc(Nc2nc(-c3ccccn3)cs2)c1	n
C=CCn1c(SCC(=O)c2ccc(C)cc2C)nnc1-c1cccc(OC)c1	n
CCN(CCCNC(=O)c1cc2cc3ccc(Cl)cc3nc2o1)Cc1ccccc1	n
COc1ccc(-n2ncc(C(C)NCc3ccc(NC(C)=O)cc3)c2C)cc1 (configuration not stated)	n
O=C(O)c1cccc(-n2nc3c4nonc4ccc3[n+]2[O-])c1	n
SMILES	ST2 IL33 inh
O=[N+]([O-])CC(SCCO)c1ccc(O)cc1 (configuration not stated)	n
CC1CCc2c(sc(N=Cc3cccnc3)c2C#N)C1 (configuration not stated)	30.0%
CN(C)c1ccc(/C=C/c2nc3ccccc3c(=O)n2CCCO)cc1	n
COc1ccc(/C=C2\C(=O)N(c3ccccc3)N=C2C)cc1[N+](=O)[O-]	n
COc1ccc(C2C(C#N)=C(N)OC3=C2C(=O)CC(c2ccccc2)C3)cc1 (configuration not stated)	n
CCOc1ccccc1NC(=O)c1c(-c2ccccc2Cl)noc1C	n
O=C(NC1CCCCC1)O[C@@H]1CO[C@H]2[C@@H]1OC[C@@H]2n1nnnc1-c1ccccc1	39%
COc1ccc2oc(=O)c(NC(=O)/C=C/c3ccc(Cl)cc3Cl)cc2c1	n
CCOc1ccc(NC(=O)c2cc(OC)cc(OC)c2)c([N+](=O)[O-])c1	n
CSCC(=O)N[C@H]1CCN2C(=O)N(c3ccc(C(C)C)cc3)C(=O)[C@@H]2C1	52%
COc1ccc2oc(=O)c(NC(=O)c3ccc(Br)cc3)cc2c1	n
Cc1ccc2oc(-c3ccc(NC(=O)c4ccccc4Cl)cc3O)nc2c1	n
CCOc1c(Nc2ccc(F)cc2)c(=O)c1=O	n
COc1ccccc1-c1cccc(C(=O)NCCn2ccnn2)c1	n
Cn1c(=O)cc(SCC(=O)Nc2ccc3c(c2)OCCO3)c2ccccc21	n
CCc1nccn1CCC(=O)N1CC[C@H](CO)[C@H](O)C1	n
CN1CCCN(Cc2cccc(F)c2)CC1	n
O=C(Cn1cnc2ccccc21)N1CCCC(Nc2ccc3c(c2)OCCO3)C1 (configuration not stated)	n
O=C(CN1C(=O)/C(=C\c2ccc(C(F)(F)F)cc2)Sc2ccccc21)NCCN1CCCC1	39%
Cc1cc2ccccc2c(=O)n1CC(=O)NCC(=O)NC1CCCC(C)C1C (configuration not stated)	n
COc1ccc(C(=O)N[C@H]2CC[C@]3(C)CCC([C@H](C)C(=O)N(C)Cc4cccnc4)[C@H](O)[C@H]3[C@@H]2C)cc1 (some centres not stated)	53%
COc1cc(C=Nc2ccc(Nc3ccccc3)cc2)c([N+](=O)[O-])cc1OC	57%
COc1ccccc1OCC(=O)NCC1CCCN(Cc2ccc(SC)cc2)C1 (configuration not stated)	n
CNC(=O)CN(C1CCCCC1)S(=O)(=O)c1ccccc1	n
O=C(Nc1nc2ccccc2s1)c1ccccc1F	n
SMILES	ST2 IL33 inh
COc1ccc(NC(=O)O[C@@H]2CO[C@H]3[C@@H]2OC[C@@H]3NC(=O)Nc2cccc(C#N)c2)cc1	66%
O=C(NC(=O)c1ccccc1)Oc1ccc([N+](=O)[O-])cc1	n
Cn1c(=O)cc(SCC(=O)NCCCN2CCCCCC2)c2ccccc21	n
COc1ccc2cc3cc(C(=O)Nc4ccc(C)cc4Cl)oc3nc2c1	n
CC1NC(=O)NC1CCCCC(=O)O (configuration not stated)	46%
COc1ccc(NC(=O)CC2CCCCC2)c(OC)c1	n
CCSC1=N/C(=C\c2c(OC)cc(OC)cc2OC)C(=O)S1	38%
COc1cccc(NC(=O)/C(C#N)=C\c2cn(Cc3cccc(C)c3)c3ccccc23)c1	33%
CC(=O)Nc1ccc(S(N)(=O)=O)cc1	n
COc1ccccc1C(=O)Nc1nccs1	n
CCNc1nc(-c2nnc(-c3ccc(C)cc3)o2)nc2ccccc12	n
Cc1c(N=Cc2ccc(Br)o2)c(=O)n(-c2ccccc2)n1C	n
CN(Cc1ccccc1)Cc1ccccc1	n
O=C1NC(=Nc2cccc(Cl)c2Cl)S/C1=C/c1ccco1	n
C(=Nc1cc(-c2ccccc2)nn1-c1ccccc1)c1cccnc1	33%
c1nc(Nc2ccc(N3CCCCC3)cc2)c2c3c(sc2n1)CCCC3	58%
CN1C(=O)C2(CCN(c3ncc(F)cn3)CC2)c2ccccc21	n
COc1cc(C2C(C(=O)Nc3ccc(Cl)cc3)=C(C)Nc3nnnn32)ccc1OC(F)F (configuration not stated)	n
COc1cccc2c1OCC(C(=O)N1C[C@@H]3[C@@H]4CC[C@@H](C4)[C@@H]3C1)C2 (some centres not stated)	n
CCOCCCn1c(=N)c(C(=O)NCCc2ccccc2)cc2c(=O)n3ccccc3nc21	n
Nc1nc2ccccc2nc1N	n
CC(C)CCNC(=O)c1cc(=O)[nH]c2ccc(S(=O)(=O)N3CCCCC3)cc12	n
Cc1cccc2[nH]c(CN(C)CC3(O)CCCN(CC4CCC4)C3=O)nc12 (configuration not stated)	n
Cc1c(C(C)NCCCc2ccccc2)cnn1-c1cccc(F)c1 (configuration not stated)	n
COc1ccccc1C1CC(c2ccccc2)=NN1C(=O)c1ccccc1 (configuration not stated)	n
O=C(NCC1CCCN(Cc2ccn[nH]2)C1)C1(c2ccc(Cl)cc2)CC1 (configuration not stated)	n
COc1ccc(OCCOc2cccc(C=O)c2)cc1	n
O=C(CCCOc1ccccc1)N1CCN(c2ccc([N+](=O)[O-])cc2)CC1	n
